Results reported in PubChem BioAssay (NCATS).
Results filed as inconclusive are left out. Active and inactive are the calls of the source. Calls follow the shape of the dose curve; as a rule, active = well fitted curve in the direction sought with a large enough effect; inconclusive = small, poorly fitted or top-dose-only effect, or another doubt; inactive = no such curve, though single readings can be large; an effect the other way counts as inactive or inconclusive.

How the values were obtained:
[1] = Quantitative High-Throughput drug screen in 47 multiple myeloma cell lines against the NCATS MIPE library collection: MOLP8_DSMZ cell viability assay (AID 1918977); also: nearly all actives have a fitted effect of over 45% in size; also: potency is read from the fitted curve at half-maximal effect
Summary of the method: (§1)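 Viability after 48 h drug exposure was measured as ATP-dependent luminescence. Cells, 500 per well, sat at 37 °C under 5% CO2; DMSO wells set 100%, media-only wells 0%.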

[2] = Quantitative High-Throughput drug screen in 47 multiple myeloma cell lines against the NCATS MIPE library collection: NCIH929_DSMZ cell viability assay (AID 1918978); also: nearly all actives have a fitted effect of over 35% in size
Summary of the method: as §1

[3] = Quantitative High-Throughput drug screen in 47 multiple myeloma cell lines against the NCATS MIPE library collection: OCIMY1_PLB cell viability assay (AID 1918979); also: series mostly up to about 46 µM; nearly all actives have a fitted effect of over 35% in size
Summary of the method: as §1

[4] = Quantitative High-Throughput drug screen in 47 multiple myeloma cell lines against the NCATS MIPE library collection: LP1_DSMZ cell viability assay (AID 1918982); also: nearly all actives have a fitted effect of over 35% in size
Summary of the method: as §1

[5] = Quantitative High-Throughput drug screen in 47 multiple myeloma cell lines against the NCATS MIPE library collection: KMS28PE_JCRB cell viability assay (AID 1918983); also: nearly all actives have a fitted effect of over 35% in size; also: potency is read from the fitted curve at half-maximal effect
Summary of the method: as §1

[6] = Quantitative High-Throughput drug screen in 47 multiple myeloma cell lines against the NCATS MIPE library collection: OCIMY7_PLB cell viability assay (AID 1918987); also: nearly all actives have a fitted effect of over 65% in size; also: potency is read from the fitted curve at half-maximal effect
Summary of the method: as §1

[7] = Quantitative High-Throughput drug screen in 47 multiple myeloma cell lines against the NCATS MIPE library collection: OPM1_PLB cell viability assay (AID 1918989); also: nearly all actives have a fitted effect of over 40% in size; also: potency is read from the fitted curve at half-maximal effect
Summary of the method: as §1

[8] = Quantitative High-Throughput drug screen in 47 multiple myeloma cell lines against the NCATS MIPE library collection: SKMM1_PLB cell viability assay (AID 1919863); details: SKMM1 myeloma viability, CellTiter-Glo ATP, 48 h; viability: hits give low values; also: nearly all actives have a fitted effect of over 35% in size; also: potency is read from the fitted curve at half-maximal effect; as to viability: series mostly up to about 46 µM
Summary of the method: as §1

[9] = Quantitative High-Throughput drug screen in 47 multiple myeloma cell lines against the NCATS MIPE library collection: XG6_PLB cell viability assay (AID 1919865); also: nearly all actives have a fitted effect of over 40% in size; also: potency is read from the fitted curve at half-maximal effect
Summary of the method: as §1

[10] = Quantitative High-Throughput drug screen in 47 multiple myeloma cell lines against the NCATS MIPE library collection: VP6_DJ cell viability assay (AID 1919867); also: nearly all actives have a fitted effect of over 40% in size
Summary of the method: as §1

[11] = Quantitative High-Throughput drug screen in 47 multiple myeloma cell lines against the NCATS MIPE library collection: PE2_PLB cell viability assay (AID 1919869); also: nearly all actives have a fitted effect of over 35% in size; also: potency is read from the fitted curve at half-maximal effect
Summary of the method: as §1

[12] = Quantitative High-Throughput drug screen in 47 multiple myeloma cell lines against the NCATS MIPE library collection: MM1S_ATCC cell viability assay (AID 1918980); also: nearly all actives have a fitted effect of over 45% in size; also: potency is read from the fitted curve at half-maximal effect
Summary of the method: as §1

[13] = Quantitative High-Throughput drug screen in 47 multiple myeloma cell lines against the NCATS MIPE library collection: MM1R_ATCC cell viability assay (AID 1918981); also: nearly all actives have a fitted effect of over 35% in size
Summary of the method: as §1

[14] = Quantitative High-Throughput drug screen in 47 multiple myeloma cell lines against the NCATS MIPE library collection: L363_DSMZ cell viability assay (AID 1918984); also: nearly all actives have a fitted effect of over 40% in size; also: potency is read from the fitted curve at half-maximal effect
Summary of the method: as §1

[15] = Quantitative High-Throughput drug screen in 47 multiple myeloma cell lines against the NCATS MIPE library collection: KMS34_JCRB cell viability assay (AID 1918985); also: nearly all actives have a fitted effect of over 40% in size
Summary of the method: as §1

[16] = Quantitative High-Throughput drug screen in 47 multiple myeloma cell lines against the NCATS MIPE library collection: OCIMY5_PLB cell viability assay (AID 1918988); also: nearly all actives have a fitted effect of over 65% in size; also: potency is read from the fitted curve at half-maximal effect
Summary of the method: as §1

[17] = Quantitative High-Throughput drug screen in 47 multiple myeloma cell lines against the NCATS MIPE library collection: U266_ATCC cell viability assay (AID 1919864); also: nearly all actives have a fitted effect of over 35% in size; also: potency is read from the fitted curve at half-maximal effect
Summary of the method: as §1

[18] = Quantitative High-Throughput drug screen in 47 multiple myeloma cell lines against the NCATS MIPE library collection: XG1_PLB cell viability assay (AID 1919866); also: nearly all actives have a fitted effect of over 35% in size
Summary of the method: as §1

[19] = Quantitative High-Throughput drug screen in 47 multiple myeloma cell lines against the NCATS MIPE library collection: MMM1_PLB cell viability assay (AID 1918976); also: nearly all actives have a fitted effect of over 35% in size; also: potency is read from the fitted curve at half-maximal effect
Summary of the method: as §1

CCN(CC)C(=O)c1ccc(C2=CC3(CCNCC3)Oc3cccc(O)c32)cc1
inactive: Potency [1] | Potency [2] | Potency [3] | Potency [4] | Potency [5] | Potency [6] | Potency [7] | viability [8] 112% | Potency [9] | Potency [10] | Potency [11]

C[C@H]1CCCC=CC2C[C@H](O)C[C@@H]2[C@H](O)C=CC(=O)O1 (stereo partly specified)
inactive: Potency [1] | Potency [2] | Potency [3] | Potency [12] | Potency [13] | Potency [4] | Potency [14] | Potency [15] | Potency [6] | Potency [16] | Potency [7] | Potency [17] | Potency [9] | Potency [18] | Potency [10] | Potency [11]

C[C@]12CC[C@H](O)CC1=CC[C@H]1[C@H]3CCC(=O)[C@@]3(C)CC[C@@H]12
inactive: Potency [1] | Potency [2] | Potency [3] | Potency [13] | Potency [4] | Potency [5] | Potency [15] | viability [8] 106% | Potency [11]

NC1CC1c1ccccc1 (stereo unspecified)
inactive: Potency [1] | Potency [2] | Potency [3] | Potency [12] | Potency [4] | Potency [6] | Potency [7] | Potency [17] | Potency [9] | Potency [18] | Potency [11]

Cc1c(C(=O)Nc2cccc(C(F)(F)F)c2)cc(-c2ccccc2)n1CCCN1CCOCC1
active: Potency [19] 20.9 µM | Potency [12] 20.9 µM | Potency [5] 16.6 µM | Potency [14] 5.9 µM | Potency [6] 0.372 µM | Potency [16] 16.6 µM | Potency [7] 18.7 µM | Potency [8] 26.4 µM | Potency [17] 16.6 µM | Potency [11] 14.8 µM

CC(C)[C@H]1C(=O)N[C@H](CO)Cc2c[nH]c3cccc(c23)N1C
active: Potency [1] 0.166 µM | Potency [5] 0.264 µM | Potency [7] 0.372 µM | Potency [9] 0.0935 µM
inactive: Potency [19] | Potency [2] | Potency [3] | Potency [13] | Potency [14] | Potency [15] | Potency [16] | Potency [17] | Potency [18] | Potency [10]
